In the library only some 2.3% were active in any assay of this set; here they are far more common.
Tau fluor cs – counter-screen for tau fibril formation inhibitors; tau K18 P301L Alexa594 fluorescence, heparin fibrillization; Potency, µM (series often up to 57.7 µM), inactives show at the highest dose activity change, negative = decrease; 0.93% of 280,000 active; further: potency means the concentration at half of the fitted maximal effect; nearly all actives have a fitted effect of over 55% in size
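Human tau K18 P301L (15 uM unlabeled, 0.24 uM Alexa 594-labeled) in 100 mM sodium acetate pH 7 with 20 uM heparin, 6 hr at 37 C. ThT 30 uM added, 1 hr ambient; Alexa 594 FP and total fluorescence read at 555/632 nm.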
USP1 inh – inhibitors of human USP1/UAF1 deubiquitinase; O94782; recombinant USP1/UAF1, Ub-Rhodamine cleavage fluorescence; Potency, µM (series often up to 57.1 µM), without a hit: at the top dose activity change, negative = inhibition, most hits filed as inhibitors; 0.23% of 390,000 active; AID 743255; further: potency means the concentration at half of the fitted maximal effect; nearly all actives have a fitted effect of over 60% in size
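1 nM enzyme complex + cpd, 15 min RT; start with Ub-Rho 150nM final; kinetic fluorescence ex 480/em 540, 6 reads q60 s. Buffer 50mM HEPES pH 7.8, 0.5mM EDTA, 0.1 mg/ml BSA, 1mM TCEP, 0.01% Tween-20.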
Tau fibril FP – tau fibrillization inhibition (FP). 0.39% of 280,000 active. K18 P301L tau heparin fibrillization, Alexa594 FP, 6 h. Potency, µM (top dose mostly 57.7 µM), for the others: at the top dose activity, negative = inhibition, usual class: inhibitors. AID 1468. P10636; further: potency means the concentration at half of the fitted maximal effect; nearly all actives have a fitted effect of over 55% in size
Target sequence (P10636 561-689 P618L limits assumed): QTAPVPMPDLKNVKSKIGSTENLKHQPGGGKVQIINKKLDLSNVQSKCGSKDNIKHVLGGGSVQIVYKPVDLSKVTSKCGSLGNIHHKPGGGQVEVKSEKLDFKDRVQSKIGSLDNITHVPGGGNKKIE
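Human K18 P301L fragment (15 uM unlabeled plus 0.24 uM Alexa 594-labeled) in 100 mM sodium acetate pH 7 with compound, aggregation induced by 20 uM heparin for 6 hr at 37 C. ThT (30 uM) added for 1 hr, then Alexa 594 FP read.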
Tau ThT inhib – blocks human tau fibril formation measured by thioflavin T; P10636; recombinant tau K18 P301L (four-repeat tau fragment), heparin-induced fibrillization, ThT fluorescence; Potency, µM (highest dose often 57.4 µM), inactives show at the top dose activity, negative = inhibition, hits mostly inhibitors; 2.1% of 270,000 active; AID 1460; further: potency means the concentration at half of the fitted maximal effect; nearly all actives have a fitted effect of over 55% in size
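K18 P301L tau (15 uM + 0.24 uM Alexa 594-tagged), heparin 20 uM, NaOAc pH 7, 6 h 37 C; ThT 30 uM, 1 h RT, ex 450/em 510 nm.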
Coupling enz – coupling enzyme interference in Giardia aldolase counter-screen; coupling enzyme system counterscreen, AmpLite Red fluorescence; activity change, negative = inhibition, % at 58.2 µM, hits read low; 0.67% of 290,000 active; AID 2472; in the data active means activity change below about -30%
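Counterscreen lacking aldolase: glyceraldehyde-3-phosphate coupling-enzyme reagent preincubated 10 min at RT with compound (at 57.5 uM final), then substrate/coupling system with AmpLite Red added; fluorescence read at 525/598 nm after 20 min RT.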
An asterisk follows results filed as active; ? = inconclusive; / = no result shown; ! = a repeat was not active; [ ] = remark or other dose. Unless noted, the call rests on the fitted dose curve; in most records, active means well fitted curve in the direction sought with a large enough effect; inconclusive means small, poorly fitted or top-dose-only effect, or another doubt; inactive means no such curve, though single readings can be large; an effect the other way counts as inactive or inconclusive. On the % scale 0 is the no-effect control and ±100 the full control effect.

SMILES	Tau fluor cs	USP1 inh	Tau fibril FP	Tau ThT inhib	Coupling enz
O=C(O)CCCCCN1C(=O)/C(=C\c2cn(-c3ccccc3)nc2-c2cccs2)SC1=S	-16%	?	8%	14µM*	8
O=C(N/N=C1/C[C@@H](O)[C@@H](O)[C@@H]2[C@@H]3C(=O)N(C[C@@H]4CCCO4)C(=O)[C@H]3CC[C@@H]12)OCc1ccccc1	-10%[11.6 µM]	/	-8%[11.6 µM]	0%[11.5 µM]	3
CCc1ccccc1NC(=O)CSc1ncc2c(n1)-c1ccccc1N(C)S2(=O)=O	-28%	-35%	-20%	-14%	/
CCOc1cc(N2CCOCC2)c(OCC)cc1NC(=O)CSc1cccc[n+]1[O-]	-9%	?	-10%	?	-33*
Nc1[nH]n(-c2ccccc2)c(=O)c1N=Nc1ccccc1[N+](=O)[O-]	?	2%	-2%	?	-1
CC1=C(C#N)c2nc(N)c(C#N)c(C)c2/C1=C\c1ccc(C)cc1	?	/	?	18µM*	/
CC(C)Nc1nnc(SCC(=O)Nc2ccc3c(c2)C(=O)c2ccccc2C3=O)s1	13µM*[quencher]	-15%	14%	10µM*	-3
CCC(C(=O)Nc1cc(Cl)c(OC)cc1OC)c1ccccc1 (configuration not stated)	-30%	-15%	1%	-9%	-1
O=C(Nc1ccccc1)C1CCCN(C(=O)c2ccc(F)cc2)C1 (configuration not stated)	/	-11%	/	/	/
O=C(Nc1cccc(C(=O)OCc2cc(=O)n3c4c(sc3n2)CCCC4)c1)c1ccc(Cl)cc1	-14%	-10%	1%	?	/
Cc1ccc(Cl)cc1NC(=O)c1ccccc1OCC(=O)Nc1ccc(Cl)cc1	-27%	-9%	?	5%	1
O=C(NCc1cccs1)c1ccc2c(c1)sc1nc(-c3ccccc3)cn12	1%	-10%	-7%	1%	/
CN(C)c1ccc(/C=N/NC(=O)C(=O)/C=C2\NC3(CCCC3)Cc3ccccc32)cc1	-10%	-21%	7%	2.2µM*	1
Cc1ccccc1Nc1nc(-c2sc(NC(=O)c3ccc([N+](=O)[O-])cc3)nc2C)cs1	10µM*[quencher]	/	2%	4µM*	0
COc1ccc(/C=N/Nc2snc(SC)c2C#N)cc1OC	11µM*[quencher]	0%	?	14µM*	/
Cc1cccc(C(=O)NCCc2nc3ccccc3n2Cc2ccc(Cl)cc2)c1	-22%	-24%	-12%	?	/
C[C@H](NC(=O)c1nc[nH]c1C(=O)N[C@@H](Cc1ccccc1)C(=O)OCc1ccccc1)C(=O)OCc1ccccc1	/	-23%	/	/	-7
CCOc1ccccc1CNC(=O)C1CCN(c2nn3cc(-c4ccc(F)cc4)nc3s2)CC1	10%	?	3%	?	/
CC(=O)c1cccc(NC(=O)Nc2cc3c(cc2N2CCCC2)n(C)c(=O)n3C)c1	?	-8%	2%	?	/
COCCNC(=O)[C@H](C)/C=C(\c1cccnc1)C(NC(=O)OCc1ccccc1)c1ccc(C(=O)OC)cc1 (some centres not stated)	-7%	/	2%	-1%	5
CC(=O)N[C@H](Cc1c[nH]c2ccccc12)C(N)=O	-8%	/	-5%	5%	2
N#CCCS(=O)(=O)c1ccccc1	-3%	/	-3%	1%	2
CC(CNC(=S)Nc1cc(F)cc(F)c1)CSc1ccc(Cl)cc1 (configuration not stated)	?	-11%	28µM*	5%	-2
COc1cccc(NC(=O)Nc2cccs2)c1	?	-13%	14%	?	-4
CCN1CCN(c2oc(-c3ccccc3)nc2S(=O)(=O)c2ccc(C)cc2)CC1	/	-18%	/	/	/
SMILES	Tau fluor cs	USP1 inh	Tau fibril FP	Tau ThT inhib	Coupling enz
Cc1ccc2scc(N3CCN(c4ccccc4)CC3)c(=O)c2c1	-30%	-17%	-5%	4µM*	/
CC1=C(C)C(=O)C(N2CCOCC2)=CC1=O	-16%	-7%	-1%	?	-60*
Cc1ccc(-n2nnnc2-c2ccccc2)cc1	-6%	-2%	4%	-3%	1
O=[N+]([O-])c1cc(C(F)(F)F)ccc1NCCc1c[nH]c2ccccc12	10µM*[quencher]	-16%	-2%	13µM*	1
O=c1[nH]c(S)c(/C=C2\C=Nc3ccccc32)s1	?	-25%	?	1.4µM*	-3
COc1cccc2c(=O)c3c([nH]c12)OC(C)(C)C3	/	-14%	/	/	/
Cc1ccc(-c2nc(SCC(=O)Nc3cc(S(=O)(=O)N4CCCCC4)ccc3Cl)n[nH]2)cc1	?	-25%	22µM*	1%	3
COC(=O)c1nnn(-c2cccc(C)c2)c1N	-5%	?	-2%	-5%	/
COc1ccc(NC(=O)CSc2ccc3c4c(cccc24)C(=O)c2ccccc2-3)cc1	?	25µM*	-4%	?	2
COc1ccc(C)cc1NC(=O)NCc1cccn1Cc1ccccc1	-16%	-9%	-6%	1%	/
O=C(Cc1ccccc1)N/N=C/C=C/c1ccccc1[N+](=O)[O-]	-3%	?	-12%	-4%	2
Cc1ccc(OCCn2cc(/C=C/C(=O)O)c3ccccc32)cc1	/	?	/	/	1
O=C(Cc1ccccc1)Nn1c(O)c(/C=C2\C=Nc3ccccc32)sc1=S	7.9µM*[quencher]	32µM*	?	2.5µM*	0
